Laboratory results from the supplement of paper PMC7057948, “A genome-wide approach for identification and characterisation of metabolite-inducible systems” (Nature Communications, 2020).

tested on: KynR/P_H16_RS14030 L-kynurenine biosensor (pEH136); assay: relative induction of RFP reporter vs primary effector; higher = stronger activation; conditions: inducer concentration 5 mM; 6 h; Cupriavidus necator H16; minimal medium + 0.4% gluconate
Procedure: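 Orthogonality screen of 21 primary inducers against 21 transcription factor/inducible promoter–mRFP biosensors in C. necator H16 in minimal medium, robotic 96-well format, 5 mM inducer, 30 °C. OD-normalised RFP fluorescence was read 6 h later and expressed as relative induction (%) = 100 × (FL compound − FL uninduced)/(FL primary inducer − FL uninduced); mean of n=4. Cognate pairs (100% by definition) omitted.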

Going from `O=C(O)C(O)C(O)C(=O)O` (configuration not stated) [tartrate] to `C=C(CC(=O)O)C(=O)O` [itaconate], the “relative induction of RFP reporter” value falls from 0.0585% to -0.472%.

Compared with `CC(=O)C(C)O` (configuration not stated) [acetoin], `C=CC(=O)O` [acrylate] is higher in “relative induction of RFP reporter” value: 0.0145% for the first, 0.406% for the second.

Going from `N[C@@H](Cc1ccccc1)C(=O)O` [L-phenylalanine] to `N[C@@H](Cc1ccc(O)cc1)C(=O)O` [L-tyrosine], the “relative induction of RFP reporter” value falls from 1.98% to 0.164%.

First: O=C(O)c1ccccc1O [salicylate]
Second: O=C(O)c1ccccc1 [benzoate]
The “relative induction of RFP reporter” value of the first is lower: -0.248% for the first, -0.112% for the second.

Going from `O=C(O)C(=O)c1ccccc1` [phenylglyoxylate] to `O=C(O)c1ccc(O)c(O)c1` [3,4-dihydroxybenzoate], the “relative induction of RFP reporter” value rises from 0.112% to 0.138%.

Compared with `OC1OC[C@H](O)[C@H](O)[C@H]1O` (mixture of isomers) [L-arabinose], `O=C(O)C1CCCCC1` [cyclohexane-1-carboxylate] is higher in “relative induction of RFP reporter” value: 0.181% for the first, 0.977% for the second.

Going from `O=C(O)CCO` [3-hydroxypropanoate] to `NCCC(=O)O` [β-alanine], the “relative induction of RFP reporter” value falls from -0.395% to -0.589%.

First: O=c1[nH]c(=O)c2nc[nH]c2[nH]1 [xanthine]
Second: O=C(O)CS(=O)(=O)O [sulfonatoacetate]
The “relative induction of RFP reporter” value of the first is lower: 0.0316% for the first, 0.55% for the second.

For `O=CO` [formate], the “relative induction of RFP reporter” value was 0.482%.
